Test results: PubChem BioAssay AID1159580 (chemical genetic matrix, 2015)
Hit rate of the full screen: of about 5,500 compounds, about 2,000 (36%) were called active. Another 18% or so got no clear call; they are omitted. Rule as the data show it: active = normalized growth mostly below about 0.91 (no sharp cut-off); inconclusive = no clear call, values can overlap the other calls; inactive = mostly above about 0.92. This is one part of the list.

Test: chemical genetic growth profiling, strain panel (AID 1159580);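 also: tested at 20 µM; growth read once vehicle control cultures reached saturation at 30 °C; 1 = growth at the plate median or of vehicle wells; lower values mean less growth of the strain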
Conditions: growth OD

Measured: normalized growth

Nc1nc2ncc(=O)[nH]c2c(=O)[nH]1
inactive: S. cerevisiae deletion strains, locus YJR075W, strain HOC1, hits give low values 1.02 | S. cerevisiae deletion strains, locus YKL009W, strain mrt4, hits give low values 0.973 | S. cerevisiae deletion strains, locus YKL068W, hits give low values 0.981 | S. cerevisiae deletion strains, locus YKL085W, strain MDH1 (second series), hits give low values 0.991 | S. cerevisiae deletion strains, locus YKL085W, strain MDH1, hits give low values 0.991 | S. cerevisiae deletion strains, locus YKL160W, strain elf1, hits give low values 0.975 | S. cerevisiae deletion strains, locus YKL190W, strain CNB1, hits give low values 0.991 | S. cerevisiae deletion strains, locus YKR001C, strain vps1, hits give low values 0.999 | S. cerevisiae deletion strains, locus YKR026C, strain gcn3, hits give low values 0.977 | S. cerevisiae deletion strains, locus YKR091W, strain srl3, hits give low values 0.979 | S. cerevisiae deletion strains, locus YLL001W, strain dnm1, hits give low values 0.946 | S. cerevisiae deletion strains, locus YLL026W, hits give low values 0.982 | S. cerevisiae deletion strains, locus YLL041C, strain sdh2, hits give low values 0.976 | S. cerevisiae deletion strains, locus YLR027C, strain aat2, hits give low values 0.984 | S. cerevisiae deletion strains, locus YLR039C, strain RIC1, hits give low values 0.997 | S. cerevisiae deletion strains, locus YLR058C, strain SHM2, hits give low values 0.996 | S. cerevisiae deletion strains, locus YLR102C, strain apc9, hits give low values 0.984 | S. cerevisiae deletion strains, locus YLR113W, strain HOG1, hits give low values 0.941 | S. cerevisiae deletion strains, locus YLR221C, strain rsa3, hits give low values 0.977 | S. cerevisiae deletion strains, locus YLR258W, strain gsy2, hits give low values 0.982 | S. cerevisiae deletion strains, locus YLR262C, strain YPT6 (second series), hits give low values 0.986 | S. cerevisiae deletion strains, locus YLR262C, strain YPT6, hits give low values 0.994 | S. cerevisiae deletion strains, locus YLR268W, strain sec22, hits give low values 1.01 | S. cerevisiae deletion strains, locus YLR320W, strain mms22, hits give low values 0.972 | S. cerevisiae deletion strains, locus YLR330W, strain CHS5, hits give low values 0.992 | S. cerevisiae deletion strains, locus YLR342W, strain FKS1 (second series), hits give low values 0.997 | S. cerevisiae deletion strains, locus YLR342W, strain FKS1, hits give low values 0.987 | S. cerevisiae deletion strains, locus YLR357W, strain rsc2, hits give low values 0.967 | S. cerevisiae deletion strains, locus YLR370C, strain arc18, hits give low values 0.965 | S. cerevisiae deletion strains, locus YLR371W, strain rom2, hits give low values 0.976 | S. cerevisiae deletion strains, locus YLR384C, strain iki3, hits give low values 0.968 | S. cerevisiae deletion strains, locus YLR418C, strain cdc73, hits give low values 1.05 | S. cerevisiae deletion strains, locus YML016C, strain PPZ1, hits give low values 1 | S. cerevisiae deletion strains, locus YML032C, strain rad52, hits give low values 0.967 | S. cerevisiae deletion strains, locus YML120C, strain ndi1, hits give low values 0.972 | S. cerevisiae deletion strains, locus YML124C, strain tub3, hits give low values 0.998 | S. cerevisiae deletion strains, locus YMR058W, strain fet3, hits give low values 0.988 | S. cerevisiae deletion strains, locus YMR078C, strain ctf18, hits give low values 0.979 | S. cerevisiae deletion strains, locus YMR125W, strain sto1, hits give low values 0.969 | S. cerevisiae deletion strains, locus YMR129W, hits give low values 0.972 | S. cerevisiae deletion strains, locus YMR205C, strain PFK2, hits give low values 0.967 | S. cerevisiae deletion strains, locus YMR223W, strain ubp8, hits give low values 0.989 | S. cerevisiae deletion strains, locus YMR231W, strain pep5, hits give low values 0.979 | S. cerevisiae deletion strains, locus YMR263W, strain SAP30, hits give low values 1.01 | S. cerevisiae deletion strains, locus YMR307W, strain GAS1, hits give low values 1 | S. cerevisiae deletion strains, locus YNL067W, strain RPL9B, hits give low values 1.03 | S. cerevisiae deletion strains, locus YNL071W, strain lat1, hits give low values 0.984 | S. cerevisiae deletion strains, locus YNL128W, strain TEP1, hits give low values 1.03 | S. cerevisiae deletion strains, locus YNL153C, strain GIM3, hits give low values 1.01 | S. cerevisiae deletion strains, locus YNL183C, strain NPR1, hits give low values 0.942 | S. cerevisiae deletion strains, locus YNL209W, strain ssb2, hits give low values 0.993 | S. cerevisiae deletion strains, locus YNL233W, strain BNI4, hits give low values 1.01 | S. cerevisiae deletion strains, locus YNL248C, strain rpa49, hits give low values 0.98 | S. cerevisiae deletion strains, locus YNL250W, strain rad50, hits give low values 0.987 | S. cerevisiae deletion strains, locus YNL271C, strain bni1, hits give low values 0.995 | S. cerevisiae deletion strains, locus YNL298W, strain CLA4, hits give low values 1 | S. cerevisiae deletion strains, locus YNL307C, strain MCK1, hits give low values 0.991 | S. cerevisiae deletion strains, locus YNL322C, strain KRE1 (second series), hits give low values 0.967 | S. cerevisiae deletion strains, locus YNL322C, strain KRE1, hits give low values 1.01 | S. cerevisiae deletion strains, locus YNR049C, strain mso1, hits give low values 0.973 | S. cerevisiae deletion strains, locus YNR052C, strain pop2, hits give low values 0.983 | S. cerevisiae deletion strains, locus YOL006C, strain TOP1, hits give low values 1.11 | S. cerevisiae deletion strains, locus YOL012C, strain htz1 0.879 | S. cerevisiae deletion strains, locus YOL147C, strain pex11, hits give low values 0.978 | S. cerevisiae deletion strains, locus YOR001W, strain rrp6, hits give low values 0.986 | S. cerevisiae deletion strains, locus YOR061W, strain CKA2, hits give low values 1.01 | S. cerevisiae deletion strains, locus YOR069W, strain VPS5, hits give low values 1 | S. cerevisiae deletion strains, locus YOR070C, strain gyp1, hits give low values 0.983 | S. cerevisiae deletion strains, locus YOR080W, strain dia2, hits give low values 0.978 | S. cerevisiae deletion strains, locus YOR083W, strain WHI5, hits give low values 0.966 | S. cerevisiae deletion strains, locus YOR106W, strain vam3, hits give low values 0.988 | S. cerevisiae deletion strains, locus YOR136W, strain idh2, hits give low values 0.987 | S. cerevisiae deletion strains, locus YOR144C, strain elg1, hits give low values 0.989 | S. cerevisiae deletion strains, locus YOR184W, strain ser1, hits give low values 0.968 | S. cerevisiae deletion strains, locus YOR231W, strain MKK1, hits give low values 0.938 | S. cerevisiae deletion strains, locus YOR265W, strain rbl2, hits give low values 0.981 | S. cerevisiae deletion strains, locus YOR270C, strain vph1, hits give low values 0.951 | S. cerevisiae deletion strains, locus YOR290C, strain snf2, hits give low values 0.911 | S. cerevisiae deletion strains, locus YOR316C, strain cot1, hits give low values 0.985 | S. cerevisiae deletion strains, locus YPL051W, strain arl3, hits give low values 0.984 | S. cerevisiae deletion strains, locus YPL055C, strain LGE1, hits give low values 1.02 | S. cerevisiae deletion strains, locus YPL078C, strain atp4, hits give low values 0.97 | S. cerevisiae deletion strains, locus YPL106C, strain sse1, hits give low values 0.948 | S. cerevisiae deletion strains, locus YPL240C, strain hsp82, hits give low values 0.984 | S. cerevisiae deletion strains, locus YPL241C, strain CIN2, hits give low values 0.994 | S. cerevisiae deletion strains, locus YPL256C, strain CLN2, hits give low values 0.963 | S. cerevisiae deletion strains, locus YPR119W, strain clb2, hits give low values 0.974 | S. cerevisiae deletion strains, locus YPR141C, strain kar3, hits give low values 0.975 | S. cerevisiae deletion strains, locus YPR163C, strain tif3, hits give low values 0.988 | S. cerevisiae deletion strains, locus YPR167C, strain met16, hits give low values 1 | S. cerevisiae deletion strains, strain wtn01, hits give low values 0.994 | S. cerevisiae strains, strain wild type, hits give low values 1
